Laboratory results taken from ChEMBL document CHEMBL1961873, “Compounds: GSK PKIS; Assays: Nanosyn kinase panel” (2012).

biological target: Mast/stem cell growth factor receptor Kit (Homo sapiens) (UniProt P10721); conditions: at 0.1 µM
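Note: values are mean inhibition of KIT, from the GSK PKIS dataset.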

Sequence of Mast/stem cell growth factor receptor Kit (Homo sapiens) (P10721 whole entry): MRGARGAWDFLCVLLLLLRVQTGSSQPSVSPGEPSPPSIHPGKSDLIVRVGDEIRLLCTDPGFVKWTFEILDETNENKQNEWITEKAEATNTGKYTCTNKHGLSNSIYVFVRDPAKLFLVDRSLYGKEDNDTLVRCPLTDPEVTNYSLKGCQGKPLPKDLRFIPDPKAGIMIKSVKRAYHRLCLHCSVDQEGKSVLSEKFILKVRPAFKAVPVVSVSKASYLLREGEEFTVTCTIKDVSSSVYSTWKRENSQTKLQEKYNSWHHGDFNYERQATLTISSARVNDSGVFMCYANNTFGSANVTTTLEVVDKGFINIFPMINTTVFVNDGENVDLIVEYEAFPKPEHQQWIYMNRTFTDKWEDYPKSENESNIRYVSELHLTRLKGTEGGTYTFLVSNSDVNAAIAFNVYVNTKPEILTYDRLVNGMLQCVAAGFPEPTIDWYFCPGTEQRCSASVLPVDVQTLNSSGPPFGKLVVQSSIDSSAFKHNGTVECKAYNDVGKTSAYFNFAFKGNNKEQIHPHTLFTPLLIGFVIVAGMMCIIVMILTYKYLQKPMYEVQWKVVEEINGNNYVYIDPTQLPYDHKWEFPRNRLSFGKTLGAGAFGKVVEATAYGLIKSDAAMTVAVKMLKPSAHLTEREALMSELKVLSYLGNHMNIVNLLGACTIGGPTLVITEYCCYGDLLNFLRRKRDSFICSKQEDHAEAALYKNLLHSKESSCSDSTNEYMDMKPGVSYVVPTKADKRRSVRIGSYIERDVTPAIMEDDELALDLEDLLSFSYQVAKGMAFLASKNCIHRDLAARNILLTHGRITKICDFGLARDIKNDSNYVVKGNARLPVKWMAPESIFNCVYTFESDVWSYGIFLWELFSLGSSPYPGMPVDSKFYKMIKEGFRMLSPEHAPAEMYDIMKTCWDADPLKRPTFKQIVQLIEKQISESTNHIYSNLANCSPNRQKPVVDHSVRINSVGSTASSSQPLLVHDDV

Compound | inhibition
CCN1CCC(CC(=O)Nc2n[nH]c3nnc(-c4cccc(F)c4F)cc23)CC1 | 0.04%
COc1cccc(-c2c[nH]c3c(N/N=C/c4ccncc4)ncnc23)c1 | 45.5%
NC(=O)c1sc(-n2cnc3ccc(C(F)(F)F)cc32)cc1OCc1ccccc1Br | 5.23%
CC(C)COC(=O)c1ccc2c(c1)/C(=C/Nc1ccc(S(N)(=O)=O)cc1)C(=O)N2 | -0.74%
CCn1c(-c2nonc2N)nc2cnc(Oc3cccc(NC(=O)c4ccc(N(C)C)cc4)c3)cc21 | 0.97%
Fc1cccc(COc2ccc(Nc3ncnc4sc(-c5ccco5)cc34)cc2Cl)c1 | 6.1%
CC(=O)NCc1cccc(C#Cc2cncnc2Nc2ccc(OCc3cccc(F)c3)c(Cl)c2)c1 | -1.01%
CS(=O)(=O)CCNCc1coc(-c2ccc3ncnc(Nc4ccc(OCc5ccccc5)cc4)c3c2)c1 | -0.21%
Cc1ccc2c(-c3ccnc(Nc4ccccc4)n3)c(-c3ccc(F)cc3)nn2n1 | 23.8%
O=S(=O)(CCNCc1ccc(-c2ccc3ncnc(Nc4ccc(OCc5cccc(F)c5)c(Cl)c4)c3c2)o1)c1ccccc1 | 6.8%
CCNC(=O)O[C@H]1CN[C@H](C#Cc2cc3ncnc(Nc4ccc(OCc5cccc(F)c5)c(Cl)c4)c3s2)C1 | 4.29%
c1ccc(COc2ccc(Nc3ncnc4ccc(-c5ccco5)cc34)cc2)cc1 | 0.2%
COC(=O)c1sc(-n2cnc3cc(OC)c(OC)cc32)cc1OCc1ccccc1C(F)(F)F | 2.41%
Cc1cccc2c1NC(=O)/C2=N\Nc1ccc(S(N)(=O)=O)cc1 | 8.83%
CC(=O)Nc1cccc(C#Cc2cncnc2Nc2ccc(OCc3cccc(F)c3)c(Cl)c2)c1 | 1.83%
CCn1c(-c2nonc2N)nc2ccccc21 | 3.84%
